# High-throughput results deposited in PubChem by several laboratories.
# Beta apoptosis – beta cell apoptosis inhibition; INS-1E cytokine-induced death, ATP luminescence, 48 h; percent of positive-control rescue, neutral wells zero; protection from apoptosis, % (concentration not given with the values); 300,000 compounds, 0.8% hits;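 active = Every replicate reaches about 75%, or at least half do and their mean reaches it too, limit read from the data; inconclusive = At least half of replicates reach the limit but their mean does not; inactive = Under half of replicates reach the limit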;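 note: 0% = cytokine-treated negative control wells and 100% = positive control rescue; higher means more ATP so stronger rescue from cytokine killing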
# Jurkat NFkB inh – lowers PMA/ionomycin-induced NF-kB signal in Jurkat cells | PMA/ionomycin-induced NF-kB luciferase reporter, luminescence | inhibition, % at 4 µM | 330,000 compounds, 0.53% hits; in the data active = inhibition above about 50%
# 697 NFkB inh – lowers PMA/ionomycin-induced NF-kB signal in 697 B cells. 697 B-cell NF-kB luciferase reporter, 16 h. 330,000 compounds, 0.33% hits. inhibition, % at 4 µM; in the data active = inhibition above about 35%
# Gli-Sufu block – antagonists of Gli-Sufu signaling; Sufu-KO-LIGHT fibroblasts, Gli luciferase reporter luminescence; inhibition, % at 5 µM; 340,000 compounds, 0.74% hits; AID 588413;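 active = inhibition above about 55%, limit read from the data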;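 note: 0% = DMSO-treated cells and 100% = wells with medium but no cells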
# Mdm2 MdmX PPI – human Mdm2/MdmX binding inhibition. 330,000 compounds, 3% hits. O15151+Q00987. inhibition, % at 8 µM. SaOS-2 split-luciferase Mdm2/MdmX complementation, luminescence;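 active = inhibition of at least 50% at 8 µM in the primary screen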
# CSC inhib – cancer stem cell inhibition; cancer stem cell-like cells viability, luminescence; inhibition, % at 7.5 µM; 300,000 compounds, 1.1% hits; in the data active = inhibition above about 75%; inconclusive = no clear call, values can overlap the other calls; tested in HMLE shEcad cells
# Mdm2-MdmX conf – confirmation of human Mdm2/MdmX interaction inhibitors | inhibition, % at 8 µM | shares compounds with Mdm2 MdmX PPI | Mdm2-MdmX binding, luminescent assay | 10,000 compounds, 55% hits; in the data active = inhibition above about 40%
# Full FLuc ctr – counter-screen for Mdm2/MdmX inhibitors: full-length luciferase | 6,200 compounds, 77% hits | inhibition, % at 8 µM | shares compounds with Mdm2 MdmX PPI | SaOS-2 full-length luciferase counterscreen, luminescence;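 active = mean inhibition at 8 µM reaching about 37%, which flags the compound as non-specific, limit read from the data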;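 note: p53-null SaOS-2 cells with luciferase driven by a doxycycline-inducible promoter; compound on cells about two nights before reading with doxycycline added after day one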
# Active calls of the source: *; ? = inconclusive; · = no result given. Sampled rows, rich in hits. Any-hit rate of the full collection: about 4.5%.
SMILES,Beta apoptosis,Jurkat NFkB inh,697 NFkB inh,Gli-Sufu block,Mdm2 MdmX PPI,CSC inhib,Mdm2-MdmX conf,Full FLuc ctr
CCn1nc(C)c(CN2CCC(C(=O)Nc3cccc(-c4cccc(Cl)c4)c3)CC2)c1C,5,-2,-13,-3,80*,64,40*,62*
O=C(COC(=O)c1nc(Cl)ccc1Cl)Nc1cccc(S(=O)(=O)N2CCOCC2)c1,·,·,·,-12,·,·,·,·
O=C(Nc1cccc2c1CCCC2)c1ccc(Cl)c([N+](=O)[O-])c1,-5,11,32,-1,56*,-2,27,·
COc1ccc(-c2csc(N3CCN(c4cc(C)nc5ccccc45)CC3)n2)cc1OC,-2,30,-15,21,96*,95*,58*,74*
COc1cc(OC)c2c(-c3ccccc3)cc(=O)oc2c1C(CCN1CCCCC1)c1ccc(N(C)C)cc1 (stereo not drawn),42,25,2,20,79*,-1,16,·
Cc1[nH]c2ccccc2c1/C=N/NC(=O)C1CC1(c1ccccc1)c1ccccc1 (stereo not drawn),26,-3,-8,1,65*,116*,48*,89*
CCN(CC)c1ccc2c(O)cc(=O)oc2c1,-2,-7,10,-4,12,9,·,·
COc1ccc(/C=c2\s/c(=C(/C#N)C(=O)NCc3ccco3)n(-c3ccccc3)c2=O)cc1,6,4,-11,-2,68*,4,-1,·
CC(Oc1ccc(Br)cc1Br)C(=O)Nc1cccnc1 (stereo not drawn),-5,18,12,-7,23,-12,·,·
O=C1CN(C(=O)COC(=O)c2oc3ccccc3c2COc2ccccc2)c2ccccc2N1,1,15,-11,5,7,5,·,·
Cc1ccc(-c2nnn(CC(=O)N(c3ccc(F)cc3)C(C(=O)NC3CCCC3)c3ccncc3)n2)o1 (stereo not drawn),-1,-18,-4,-26,17,-1,·,·
COc1cccc(C(=O)Nc2ccc3c(cc2=O)[C@@H](NC(C)=O)CCc2cc(OC)c(OC)c(OC)c2-3)c1,25,47,4,5,71*,57,66*,99*
Oc1[nH]c2ccccc2c1N=NC(=S)NCC1CCCO1 (stereo not drawn),3,3,12,-5,11,-3,·,·
CC(C)CCNc1nc(N)c([N+](=O)[O-])c(N2CCCCCC2)n1,26,44,-42,15,3,-6,·,·
CN1CCN(C(=O)CCCN2C(=O)/C(=C/c3ccccc3)SC2=S)CC1,-47,-2,-16,-3,52*,40,34,31
COCCn1c(C)cc(C(=O)CSc2nnc3ccccn23)c1C,4,-18,-38,17,54*,-5,62*,113*
COc1ccc(NC(=O)c2ccc(C)cc2)c[n+]1[O-],-4,·,·,-2,·,-9,·,·
C[C@H](NC(=O)c1[nH]cnc1C(=O)Nc1ccc(Cl)cc1)c1ccccc1,0,6,11,-6,61*,60,29,68*
CCNc1nc(NC(C)C)nc(Oc2ccc(OCCOc3ccccc3)nn2)n1,3,-5,32,43,51*,-12,11,·
CC1CCN(C(=O)CCC(=O)Nc2nnc(C3CCCCC3)s2)CC1,-12,-6,-15,-12,6,-3,·,·
CC(C)NC(=O)COc1coc(CN2CCN(c3ccccc3)CC2)cc1=O,·,-2,-4,-1,-5,-14,·,·
CCCCCCN(C(=O)CCCCCN1C(=O)NC(c2ccc(C(C)(C)C)cc2)C(C(=O)OCc2ccccc2)=C1C)C(C(=O)NCCCC)c1ccc(OCC(=O)OC)c(C(=O)OC)c1 (stereo not drawn),·,12,2,·,77*,·,5,·
O=C1c2cccc3cccc(c23)C(=O)N1CCN1CCN(CC(O)COc2ccc3ccccc3c2)CC1 (stereo not drawn),47,-2,-20,30,67*,104*,27,·
CCCOc1ccc2ccccc2c1/C=N/n1c(C)nnc1-n1nc(C)cc1C,-2,49,-3,8,52*,40,54*,54*
Cc1ccc2nc3sc(C(=O)N4CCOCC4)c(N)c3cc2c1,-6,-6,13,6,59*,-10,61*,103*
SMILES,Beta apoptosis,Jurkat NFkB inh,697 NFkB inh,Gli-Sufu block,Mdm2 MdmX PPI,CSC inhib,Mdm2-MdmX conf,Full FLuc ctr
Cc1nn(C)c(C)c1S(=O)(=O)N(CC(=O)N1CCc2ccccc21)c1ccc(C(C)C)cc1,4,12,13,5,63*,-3,24,·
Cc1ccc2nc(/N=C(\N)NC(=O)NC3CCCCC3)nc(C)c2c1,-1,23,-16,12,65*,63,46*,57*
CCCCOC(=O)Cn1c2ccc(OC)cc2c2nc3ccccc3nc21,0,14,-5,5,75*,0,20,·
O=C(Cc1ccc(-n2cccc2)cc1)NCc1ccccc1Cl,3,47,-6,-5,34,58,·,·
O=[N+]([O-])c1ccc(-c2nc(Nc3cccc(O)c3)c3ccccc3n2)cc1,·,-1,2,4,82*,94*,7,·
N=c1c2c(n(Cc3ccc([N+](=O)[O-])cc3)c3c1CCC3)CCCC2,4,-4,-23,32,9,-2,·,·
O=C(Nc1ccc(N2CCOCC2)c(S(=O)(=O)Nc2ccccc2Cl)c1)c1ccccc1,17,7,-8,-2,54*,·,14,·
Cc1c(C(=O)N/N=C/c2ccncc2)nnn1-c1nonc1N,·,1,16,-3,12,·,·,·
COc1ccc(CCNC(=O)c2cc3c(=O)n4ccccc4nc3n(C3CCCCC3)c2=N)cc1OC,1,-11,-45,44,58*,21,26,·
C[C@H](NC(=O)c1ccc(Cl)cc1)C(=O)NNC(=O)c1cccs1,-2,0,20,0,-2,-11,·,·
C[C@@]12C(=O)Nc3ccc(Cl)cc3C(=O)N1[C@H]1c3cc(Cl)ccc3OC[C@@H]1[C@@H]2c1ccccc1,12,0,22,-8,53*,27,14,·
CCOC(=O)c1cc(NC(=O)c2ccccc2)c(=O)n2c1oc1ccccc12,11,-9,-1,5,56*,-4,7,·
COC(=O)c1cc(=O)n(Cc2ccc3c(c2)OCO3)c(=Nc2ccc(F)c(Cl)c2)s1,23,24,31,11,62*,54,39,102*
CC1=NN(c2cccc(C(=O)O)c2)C(=O)/C1=C\C=C/c1ccccc1,·,43,-133,-4,65*,·,15,·
Cc1ccc2occ(/C=N/NC(=O)c3ccc(Cl)cc3)c(=O)c2c1,-2,14,-16,0,37,-3,·,·
Cc1nn(CC(=O)Nc2ccc3c(c2)oc2ccccc23)c(=O)c2ccccc12,-2,-5,24,2,77*,·,14,·
